According to paper PMC4552634, “A New Set of Chemical Starting Points with Plasmodium falciparum Transmission-Blocking Potential for Antimalarial Drug Discovery” (PLoS ONE, 2015):
Screen size: about 13,000 compounds; about 3,200 (25%) showed an effect of 50% or more. This is one part of the list.

Test system: P. falciparum stage V gametocytes
Set-up: BacTiter-Glo ATP luminescence viability of purified stage V gametocytes in 384-well plates, per cent inhibition versus DMSO
Settings: 48 h, 5 µM; inhibitor

| SMILES | % Inhibition |
| --- | --- |
| COC(=O)c1ccccc1N1CCN(CCCCNC(=O)c2ccc(NC(=O)c3cc(Cl)cc(Cl)c3)cc2)CC1 [TCMDC-138235] | 7.414% |
| O=C(NC1CCCCN(Cc2ccccc2O)C1)c1ccc(Cl)c(Cl)c1 (centres unmarked) [TCMDC-141736] | -19.06% |
| O=C(Cc1cnc[nH]1)Nc1cccc(-c2ccc(-c3nc4ccc(F)cc4[nH]3)cc2)c1 [TCMDC-136946] | 4.671% |
| CN(Cc1cccc(F)c1)C1CCN(c2cc(NC(=O)c3ccc(F)cc3)ccn2)CC1 [TCMDC-135018] | 1.836% |
| CO/C(=C\C=C\c1cc2cc(Cl)c(Cl)cc2[nH]1)C(=O)NC1CC2CCCC(C1)N2C (stereo not drawn) [TCMDC-139067] | 19.33% |
| COc1cc(Cc2cnc(N)nc2N)cc(OCCCC(=O)O)c1OC [TCMDC-137359] | 3.526% |
| CC(C(=O)N1CCCC1)N1CCN(S(=O)(=O)c2ccc(C(C)(C)C)cc2)CC1 (centres unmarked) [TCMDC-125011] | 54.13% |
| CSC1=NC(=Nc2c(C)cccc2C)C2(CCCCC2)N1c1ccccc1Cl [TCMDC-124143] | 13.06% |
| Cc1cc(NC2CCN(CC3CCCCC3)CC2)nc(Nc2ccccc2Cl)n1 [TCMDC-137017] | -7.805% |
| Cc1cc(OCCCn2ccnc2)ccc1-c1csc(NC(N)=NCc2ccccc2)n1 [TCMDC-138931] | 31.69% |
| Oc1ccc(CCCNc2nc(NCc3cccc4ccccc34)nc(N3CCCNCC3)n2)cc1 [TCMDC-133445] | -39.91% |
| CCN1CCN(Cc2ccc(-c3ccc(NS(=O)(=O)c4cccc5cccnc45)cc3)cc2)CC1 [TCMDC-136479] | -5.672% |
| CNC(=O)/C=C/c1cc(NC(=O)Nc2ccnc3c(Br)cccc23)ccc1OC [TCMDC-140331] | 7.673% |
| COc1ccc(C2N=C(N)N=C(N)N2c2ccc(Cl)cc2)cc1OC (centres unmarked) [TCMDC-123670] | -7.954% |
| COc1cccc2sc(N3CCN(C(=O)c4ccc([N+](=O)[O-])o4)CC3)nc12 [TCMDC-125150] | 57.22% |
| Cc1cc(CN2CC[C@H](NC(=O)c3ccc(Cl)c(Cl)c3)C2)ccc1OCCCN(C)C [TCMDC-140278] | 26.92% |
| O=C(NC1CC1)c1ccc(Cn2c(SCc3cccc(Cl)c3)nc3ccccc3c2=O)cc1 [TCMDC-123576] | 23.52% |
| O=C(C=Cc1ccc(-c2ccccc2)cc1)N1CCC(CCN2CCC(c3c[nH]c4ccccc34)CC2)CC1 [TCMDC-139941] | 105.7% |
| CN1CCN(c2ccc(-c3cccc(NC(=O)c4cccc([N+](=O)[O-])c4)c3)nn2)CC1 [TCMDC-125452] | -8.078% |
| CC(Cc1ccc(NC(=O)c2ccc(CNCCCCc3ccccc3)cc2)cc1)NCCc1cccc(Cl)c1 (centres unmarked) [TCMDC-139866] | 129.2% |
| COc1cc(C=CC(=O)N2CCC3(CC2)CC(=O)c2ccccc2O3)cc(OC)c1OC [TCMDC-123541] | 7.005% |

| SMILES | % Inhibition |
| --- | --- |
| COc1cc2nc(N[C@@H](CO)c3ccccc3)nc(NCc3ccccc3)c2cc1OC [TCMDC-132024] | 6.921% |
| O=C(CCC1CCCC1)N(Cc1ccc(-c2ccc(CNCCc3ccccn3)cc2)cc1)CC1CCCCN1 (centres unmarked) [TCMDC-141445] | 104.1% |
| Cc1onc(-c2c(Cl)cccc2Cl)c1C(=O)NC1=NC(C)(C)ON1c1ccccc1 [TCMDC-123777] | -4.951% |
| COc1ccccc1N1CCN(C(C(=O)NCc2ccc3c(c2)OCO3)c2ccc3c(c2)OCCCO3)CC1 (centres unmarked) [TCMDC-135675] | -10.78% |
| CCOC(=O)C(C(=O)OCC)c1nc(C)ns1 [TCMDC-131370] | 6.156% |
| COc1cc(NC(=O)/C=C/c2ccccc2OC(F)(F)F)cc(OCCN2CCN(CCN3CCOCC3)CC2)c1 [TCMDC-140929] | -8.825% |
| Cc1cccc2nc(-c3ccc(-c4ccc(CNCC5CCCO5)cc4)s3)[nH]c12.O=C(O)C(F)(F)F (stereo not drawn) [TCMDC-133101] | 42.96% |
| O=c1c2ccccc2[nH]c2nc3ccccc3c(Nc3ccccc3)c12 [TCMDC-141996] | 28.3% |
| CC(=O)Oc1c(C2CCN(CCCCNC(=O)c3ccc(-c4ccc(C#N)cc4)cc3)CC2)ccc2c1CCCC2 [TCMDC-138650] | -28.73% |
| CCOC(=O)c1[nH]c2cc(Cl)cc(Cl)c2c1/C=C/C(=O)Nc1ccc(-c2cnc(NC(C)=O)[nH]2)cc1 [TCMDC-137161] | -8.366% |
| O=C(CCCCCCc1ccccc1)Nc1ccc2nc3c(c(NCc4ccccc4)c2c1)CCCC3 [TCMDC-139063] | 91.52% |
| COc1ccccc1C1CCN(CCCCNC(=O)c2ccc(NC(=O)c3ccc(Cl)cc3)cc2)CC1 [TCMDC-138239] | 21.16% |
| COc1ccc(-c2cnc3ccc(NCc4ccc(S(N)(=O)=O)cc4)nn23)cn1 [TCMDC-136688] | 73.26% |
| O=C(NC1CC1)c1cnc(N2CCC(OCc3ccccc3)CC2)c(Cl)c1 [TCMDC-134610] | 14.6% |
| O=C1Nc2cccc3c2C1(CCCCCN1CC=C(c2c[nH]c4ccccc24)CC1)CCC3 (centres unmarked) [TCMDC-140570] | 20.32% |
| CN1CCC(N(Cc2ccc(-c3cnc(NCc4ccccc4)nc3)cc2)S(=O)(=O)c2ccccc2)CC1 [TCMDC-137158] | 31.68% |
| COc1ccc(CCn2c(=N)c(C(=O)NCc3cccnc3)cc3c(=O)n4ccccc4nc32)cc1 [TCMDC-124471] | 25.4% |
| Cc1c(CNCCCNc2nc3cscc3[nH]2)sc(C(F)F)c1Br [TCMDC-141336] | 21.93% |
| Nc1c2ccccc2nc2ccc(Cl)cc12 [TCMDC-132029] | 93.03% |
| COc1ccc(S(=O)(=O)Nc2cc(C)cc(Br)c2OC)cc1N1CCN(C(=O)C(Cl)(Cl)Cl)CC1 [TCMDC-139808] | 8.102% |
